Screening data as filed in PubChem.
Shown are actives, neighbours in structure and some others; about 2.7% of the full set was active somewhere.
TMEM16A act – TMEM16A chloride channel activators or potentiators, primary screen, cell-based, HTS; Anoctamin-1 (Mus musculus), Q8BHY3; HEK293 TMEM16A/YFP-H148Q/I152L, iodide quench fluorescence; stronger effect = lower value; B-score at 10 µM; 0.3% of 340,000 active; AID 623877, 2012;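 active means fluorescence-ratio B-score plate-corrected deviation score at least 3 library SD below zero, with starting fluorescence score within 5 deviations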;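 further: channel opened by trigger with iodide after compound preincubation; score built on the fluorescence ratio of max minus min over baseline; more negative score means more quench and so TMEM16A activation or potentiation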
CHT PAM – CHT positive allosteric modulators, primary screen, cell-based, membrane potential dye, choline EC20. B-score at 10 µM. CHT-expressing cells; stronger effect = higher value; LV-AA mutant CHT in HEK293 cells. 0.49% of 310,000 active. AID 488977, 2010. High affinity choline transporter 1 (Homo sapiens), Q9GZV3;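 active means initial fluorescence not abnormally high and integrated response B-score, plate-corrected, over 3 SD above library mean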
ANO1 block – TMEM16A chloride channel inhibitors, primary screen, cell-based, HTS; Anoctamin-1 (Mus musculus), Q8BHY3; HEK293 TMEM16A/YFP iodide influx fluorescence, ionomycin; normalized B-score (activity score, 25-100; higher = stronger inhibition) at 10 µM; 1.2% of 310,000 active;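 active means ratio plate-corrected score three or more library SD toward inhibition, starting fluorescence score within five deviations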;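 further: score derived from kinetic fluorescence span divided by baseline fluorescence per well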
IDE act – human IDE activators in live cells, primary screen, fluorescence polarization, HEK cells, FAbeta-B substrate. Insulin-degrading enzyme (Homo sapiens), P14735. FAbeta-B cleavage; 0% vehicle, 100% cell-free pure enzyme wells. activation, % at 5.96 µM. 0.073% of 340,000 active. AID 493087, 2011;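 active means activation above the mean of all tested compounds plus 3 SD, set per screening campaign, cut at about 17% in these data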
Target sequence (P14735 whole entry, looked up): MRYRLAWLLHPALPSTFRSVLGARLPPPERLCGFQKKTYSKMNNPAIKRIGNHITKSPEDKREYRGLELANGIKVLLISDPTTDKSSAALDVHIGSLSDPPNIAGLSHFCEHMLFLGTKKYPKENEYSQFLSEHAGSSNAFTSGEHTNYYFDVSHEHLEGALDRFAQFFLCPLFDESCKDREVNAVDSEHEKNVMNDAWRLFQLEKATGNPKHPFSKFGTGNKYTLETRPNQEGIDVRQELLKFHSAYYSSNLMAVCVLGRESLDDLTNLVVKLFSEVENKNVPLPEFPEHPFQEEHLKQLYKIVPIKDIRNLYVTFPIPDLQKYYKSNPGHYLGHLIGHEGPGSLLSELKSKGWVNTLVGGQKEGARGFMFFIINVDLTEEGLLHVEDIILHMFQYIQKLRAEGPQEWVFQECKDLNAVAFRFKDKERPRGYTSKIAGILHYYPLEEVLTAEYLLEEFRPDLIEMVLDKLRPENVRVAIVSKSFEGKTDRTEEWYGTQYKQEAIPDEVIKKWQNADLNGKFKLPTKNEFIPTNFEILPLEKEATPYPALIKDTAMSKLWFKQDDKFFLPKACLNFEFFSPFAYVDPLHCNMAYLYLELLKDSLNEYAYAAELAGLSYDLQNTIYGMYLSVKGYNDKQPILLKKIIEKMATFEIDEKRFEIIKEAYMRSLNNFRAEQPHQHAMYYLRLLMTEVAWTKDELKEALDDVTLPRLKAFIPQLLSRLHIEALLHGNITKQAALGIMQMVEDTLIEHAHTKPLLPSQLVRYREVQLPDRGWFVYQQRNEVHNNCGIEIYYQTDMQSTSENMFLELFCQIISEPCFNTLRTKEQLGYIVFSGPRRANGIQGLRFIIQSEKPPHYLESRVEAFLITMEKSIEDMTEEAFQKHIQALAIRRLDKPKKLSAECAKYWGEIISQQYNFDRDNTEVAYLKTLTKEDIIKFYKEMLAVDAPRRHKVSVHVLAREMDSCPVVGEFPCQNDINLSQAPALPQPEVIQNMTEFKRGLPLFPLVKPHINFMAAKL
CHT block – inhibitors of human choline transporter CHT; High affinity choline transporter 1 (Homo sapiens), Q9GZV3; CHT-expressing cells, membrane potential dye, choline response; stronger effect = lower value; B-score at 10 µM; 0.86% of 310,000 active; AID 488975, 2010;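 active means B-score over 3 SD under the library average, and starting fluorescence ratio not unusually high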;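 further: choline stimulus applied at its EC90 after an EC20 pre-addition; B-score computed on integrated fluorescence ratio after choline addition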
IDE cell inh – human IDE inhibitors in live cells, primary screen, fluorescence polarization, HEK cells, FAbetaB substrate. Insulin-degrading enzyme (Homo sapiens), P14735. inhibition, % at 5.59 µM. 0.41% of 320,000 active. AID 434962, 2010. FAbetaB cleavage;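 active means percent inhibition above the average of all tested compounds plus 3 SD, set per screening campaign, cut at about 16% in these data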;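 further: IDE supplied by intact live HEK cells; FP after avidin binding of uncleaved biotin substrate so inhibition keeps polarization high; 0% = DMSO wells and 100% = 60 µM reference IDE inhibitor Ii1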
* marks the source's active call; other numbers are inactive results; i = inactive; . = not tested or not shown.

SMILES	TMEM16A act	CHT PAM	ANO1 block	IDE act	CHT block	IDE cell inh
Cc1nc(N)sc1-c1csc(Nc2ccccn2)n1	i	.	.	-1	.	.
O=c1cc(-c2ccccc2Cl)oc2c([N+](=O)[O-])c(O)cc(O)c12	i	i	i	3	-13*	-6
Cc1ccc(C)c(OC(C)C(=O)Nc2ccc(S(=O)(=O)Nc3nccs3)cc2)c1 (configuration not stated)	i	i	i	5	i	5
Cc1ccc(-c2nc(=S)c3c(n2Cc2ccco2)CC(C)(C)OC3)cc1	i	12*	i	-1	i	-2
CCn1c(/C=C/N(C(C)=O)c2ccccc2)[n+](CC)c2ccc(Cl)cc21	i	i	i	-2	i	11
Cc1cccc(N2CCN(C(=S)Nc3ccc4nc(N5CCN(C)CC5)cc(C)c4c3)CC2C)c1 (configuration not stated)	i	i	i	30*	i	-11
CC(SCc1nc2sc3c(c2c(=O)[nH]1)CCCC3)C(=O)Nc1ccccn1 (configuration not stated)	i	i	i	0	i	3
O=C(N/N=C/c1cc([N+](=O)[O-])cc(Br)c1O)C12CC3CCC(CC(C3)C1)C2	i	i	100*	2	i	-8
Cc1nnc(SCC(=O)Nc2sc3c(c2C(=O)c2ccccc2)CCCC3)s1	i	8.1*	i	4	i	15
C[C@H]1COc2c(N3CCN(C)CC3)c(F)cc3c(=O)c(C(=O)O)cn1c23	i	8.9*	i	0	i	2
O=C(NCC1CC1)c1onc(CSc2ccc(F)c(F)c2)c1C(=O)NCC1CC1	i	i	i	65*	i	-2
O=C(COC(=O)c1ccccc1)NCc1ccco1	i	i	i	6	i	-3
C=CC(=O)N(CCC)C(c1ccccc1)c1ccccc1OC (configuration not stated)	i	i	i	-1	i	8
O=c1oc2ccccc2c(Nc2cc3ccccc3cc2O)c1[N+](=O)[O-]	i	i	100*	7	i	1
CCN(C(=O)COC(=O)CNC(=O)c1ccc(Cl)cc1Cl)c1c(N)n(Cc2ccccc2)c(=O)[nH]c1=O	i	.	.	4	.	-2
Cc1ccc(N2CCN(c3ccc(C)cc3)C2c2cccnc2)cc1	i	i	25*	4	i	-2
COC(=O)CCC(C)N1CCC(Oc2ccc(C(=O)NCc3ccccn3)cc2)CC1 (configuration not stated)	i	.	.	5	.	.
COc1ccccc1CNS(=O)(=O)c1ccc2c(c1)CC(C)N2C(=O)C1CCC1 (configuration not stated)	i	i	25*	6	i	11
COc1ccc(CC(=O)NCc2cn3ccsc3n2)cc1	i	i	i	1	i	-2
CCN(CC)CCN(C(=O)C1=COCCO1)c1nc2cc(C)cc(C)c2s1	i	i	i	1	-6*	3
Cc1nn(C)c(C(=O)NC(=S)Nc2ccccc2Br)c1Cl	-6.7*	i	i	-3	i	1
Cc1nn(-c2ccc([N+](=O)[O-])cc2)c2c1C(c1cccc(Br)c1)N1C(=N2)C(=O)Nc2ccccc21 (configuration not stated)	i	i	i	-3	-6.6*	1
O=C(C1CCCN(S(=O)(=O)c2ccccc2[N+](=O)[O-])C1)N1CCN(c2ccccc2)CC1 (configuration not stated)	i	i	i	-3	i	18*
CCCCn1c(N)c(N(CC(C)C)C(=O)CSc2n[nH]c(-c3ccc(C)cc3)n2)c(=O)[nH]c1=O	i	i	i	-3	i	-2
CCCn1ncc(CN2CCC(n3nccc3NC(=O)c3ccccc3Cl)CC2)c1C	i	i	i	8	i	-2
SMILES	TMEM16A act	CHT PAM	ANO1 block	IDE act	CHT block	IDE cell inh
CNC(=O)NC(=O)CSc1ccc(S(=O)(=O)N2CCOCC2)cn1	i	.	.	10	.	-2
O=C(Nc1cccc(Cl)c1N1CCCC1)c1ccc(Br)o1	i	i	25*	2	i	3
CC(=O)Nc1ccc(S(=O)(=O)NCCC(=O)OCc2csc(CC(=O)Nc3ccccc3C)n2)cc1	i	i	i	0	i	2
COC(=O)c1ccc(Nc2cc(C)nc3ccc(C)cc23)cc1	i	i	i	-5	i	1
CC1=CC2=NC(=O)/C(=C\c3cc(C)n(-c4ccccc4)c3C)C(=N)N2O1	-4.9*	i	i	2	i	1
O=C(Nc1ccc(Br)c(C(F)(F)F)c1)c1ccc(C(F)(F)F)cc1	-13*	i	i	.	i	-4
CC12CCC(=O)N1C(C(=O)Nc1cccc(S(=O)(=O)N3CCCCC3)c1)CS2 (configuration not stated)	i	i	i	1	i	-2
CC(=O)NCc1ccc(S(=O)(=O)N2CCN(S(=O)(=O)c3ccc4ccccc4c3)CC2)cc1	i	.	.	4	.	.
O=[N+]([O-])c1cccc(S(=O)(=O)Nc2nc3ccccc3nc2Nc2cccc(S(=O)(=O)N3CCCCC3)c2)c1	-5.3*	.	.	5	.	.
Cc1ccc(S(=O)(=O)N2CCCN(C)c3nc4ccccc4nc32)cc1	i	.	.	0	.	9
Cc1ccc(-c2nn(-c3ccccc3)cc2C(=O)N2CCN(C3CCS(=O)(=O)C3)CC2)cc1 (configuration not stated)	i	.	.	-2	.	3
Cc1ccc(OCC(=O)N2CC(C)CC(C)C2)c([N+](=O)[O-])n1 (configuration not stated)	i	.	.	-2	.	5
Cc1ccc(SCCC(=O)OCC(=O)Nc2ccc(S(N)(=O)=O)cc2)cc1	-4.9*	i	i	-1	i	11
CC(C)N(C(=O)[C@H]1CC(CC(=O)NC(C)(C)C)C(=O)N2CCc3c([nH]c4ccccc34)[C@]12C)C(C)C (some centres not stated)	.	.	.	7	.	-2
COc1ccccc1N(CC(=O)NCCSCc1ccccc1)S(C)(=O)=O	i	i	i	-3	i	1
CN(Cc1cccnc1)C(=O)c1cc(S(=O)(=O)Nc2ccccc2F)ccc1Cl	i	.	.	4	.	.
CC1CCN(C(=O)COC(=O)C2CCN(S(=O)(=O)c3c(Cl)cccc3Cl)CC2)CC1	i	.	.	5	.	.
